Where “and” joins values, the source holds several entries; their conditions need not be identical. Equal values may be shown once. Read-outs that look alike come from different tables or passages of the source.
Columns and labels:
STK16 = details: n = 1
STK33 = details: concentration: 1 μM, replicates: in singlicate; n = 1
STK35 = details: concentration: 1 μM, replicates: in singlicate; n = 1
STK36 = details: concentration: 1 μM, replicates: in singlicate; n = 1
STK39 = details: n = 1
SYK = details: n = 1
SgK110 = details: n = 1
TAK1 = system: T1, TAK1; details: concentration: 1 μM, replicates: in singlicate; n = 1
T1 construct: gene MAP3K7

TAOK1 = details: concentration: 1 μM, replicates: in singlicate; n = 1
TAOK2 = details: concentration: 1 μM, replicates: in singlicate; n = 1
TAOK3 = details: concentration: 1 μM, replicates: in singlicate; n = 1
TBK1 = details: n = 1
TEC = details: concentration: 1 μM, replicates: in singlicate; n = 1
TESK1 = details: concentration: 1 μM, replicates: in singlicate; n = 1
TGFBR1 = details: n = 1
TGFBR2 = details: concentration: 1 μM, replicates: in singlicate; n = 1
TIE1 = details: n = 1
TIE2 = system: T2, TIE2; details: concentration: 1 μM, replicates: in singlicate; n = 1
T2 construct: gene TEK

TLK1 = details: n = 1
TLK2 = details: concentration: 1 μM, replicates: in singlicate; n = 1
[1] = concentration: 1 μM,replicates: in singlicate, 1 µM
[2] = concentration: 1 μM, replicates: in singlicate
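Note: KINOMEscan kinase panel screen.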

In the case of `CSc1nn2c(=O)cc(N3CCOCC3)nc2n1Cc1cccc(C(F)(F)F)c1C` [GSK2363608], the “%Inh” value (STK16; [1]) is reported as 23% and 13%, the “%Inh” value (STK33) is reported as 0% and the “%Inh” value (STK35) is reported as 0%. The “%Inh” value (STK36) was 0%, the “%Inh” value (STK39; [1]) was 8% and 13% and the “%Inh” value (SYK; [1]) was 30% and 26%. For the same compound, the “%Inh” value (SgK110; [1]) was 0% and 6%, the “%Inh” value (TAK1) was 0% and the “%Inh” value (TAOK1) was 0%. For the same compound, the “%Inh” value (TAOK2) was 0%, the “%Inh” value (TAOK3) was 0% and the “%Inh” value (TBK1; [1]) was 20% and 5%. For the same compound, the “%Inh” value (TEC) was 7%, the “%Inh” value (TESK1) was 19% and the “%Inh” value (TGFBR1; [1]) was 11% and 17%. For the same compound, the “%Inh” value (TGFBR2) was 0%, the “%Inh” value (TIE1; [1]) was 0% and 2% and the “%Inh” value (TIE2) was 0%. For the same compound, the “%Inh” value (TLK1; [1]) was 8% and 0% and the “%Inh” value (TLK2) was 0%.
With `COc1ccc(Nc2nccc(-c3cccc(NC(=O)c4cc5cc(F)ccc5[nH]4)c3)n2)cc1` [GSK1229782] the “%Inh” value (STK16; [2]) was 22%, the “%Inh” value (STK33) was 5% and the “%Inh” value (STK35) was 0%. For the same compound, the “%Inh” value (STK36) was 0%, the “%Inh” value (STK39; [2]) was 4% and the “%Inh” value (SYK; [2]) was 49%. For the same compound, the “%Inh” value (SgK110; [2]) was 0%, the “%Inh” value (TAK1) was 64% and the “%Inh” value (TAOK1) was 2%. For the same compound, the “%Inh” value (TAOK2) was 0%, the “%Inh” value (TAOK3) was 0% and the “%Inh” value (TBK1; [2]) was 24%. The “%Inh” value (TEC) was 19%, the “%Inh” value (TESK1) was 34% and the “%Inh” value (TGFBR1; [2]) was 17%. The “%Inh” value (TGFBR2) was 10%, the “%Inh” value (TIE1; [2]) was 0% and the “%Inh” value (TIE2) was 17%. The “%Inh” value (TLK1; [2]) was 4% and the “%Inh” value (TLK2) was 0%.
In the case of `O=C(Nc1n[nH]c2nc(-c3nccs3)c(Br)cc12)C1CC1` [SB-742251], the “%Inh” value (STK16; [2]) is reported as 61%, the “%Inh” value (STK33) is reported as 0% and the “%Inh” value (STK35) is reported as 0%. The “%Inh” value (STK36) was 1%, the “%Inh” value (STK39; [2]) was 21% and the “%Inh” value (SYK; [2]) was 0%. The “%Inh” value (SgK110; [2]) was 4%, the “%Inh” value (TAK1) was 0% and the “%Inh” value (TAOK1) was 0%. The “%Inh” value (TAOK2) was 0%, the “%Inh” value (TAOK3) was 0% and the “%Inh” value (TBK1; [2]) was 0%. The “%Inh” value (TEC) was 14%, the “%Inh” value (TESK1) was 36% and the “%Inh” value (TGFBR1; [2]) was 15%. The “%Inh” value (TGFBR2) was 0%, the “%Inh” value (TIE1; [2]) was 0% and the “%Inh” value (TIE2) was 8%. For the same compound, the “%Inh” value (TLK1; [2]) was 0% and the “%Inh” value (TLK2) was 0%.
With `COc1ccc(C2=C(Nc3cccc(C(=O)O)c3)C(=O)NC2=O)cc1` [SB-390765] the “%Inh” value (STK16; [2]) was 10%, the “%Inh” value (STK33) was 0% and the “%Inh” value (STK35) was 13%. For the same compound, the “%Inh” value (STK36) was 22%, the “%Inh” value (STK39; [2]) was 0% and the “%Inh” value (SYK; [2]) was 25%. The “%Inh” value (SgK110; [2]) was 0%, the “%Inh” value (TAK1) was 21% and the “%Inh” value (TAOK1) was 28%. For the same compound, the “%Inh” value (TAOK2) was 28%, the “%Inh” value (TAOK3) was 23% and the “%Inh” value (TBK1; [2]) was 11%. For the same compound, the “%Inh” value (TEC) was 10%, the “%Inh” value (TESK1) was 12% and the “%Inh” value (TGFBR1; [2]) was 1%. For the same compound, the “%Inh” value (TGFBR2) was 0%, the “%Inh” value (TIE1; [2]) was 7% and the “%Inh” value (TIE2) was 21%. For the same compound, the “%Inh” value (TLK1; [2]) was 1% and the “%Inh” value (TLK2) was 0%.
`Cl.NC(=O)c1cccc(Nc2nccc(Nc3ccc(Oc4cccc(Cl)c4)c(Cl)c3)n2)c1` [GW659008] was tested, and the “%Inh” value (STK16; [2]) was 38%, the “%Inh” value (STK33) was 0% and the “%Inh” value (STK35) was 0%. For the same compound, the “%Inh” value (STK36) was 0%, the “%Inh” value (STK39; [2]) was 12% and the “%Inh” value (SYK; [2]) was 1%. The “%Inh” value (SgK110; [2]) was 0%, the “%Inh” value (TAK1) was 0% and the “%Inh” value (TAOK1) was 0%. For the same compound, the “%Inh” value (TAOK2) was 0%, the “%Inh” value (TAOK3) was 0% and the “%Inh” value (TBK1; [2]) was 7%. For the same compound, the “%Inh” value (TEC) was 10%, the “%Inh” value (TESK1) was 40% and the “%Inh” value (TGFBR1; [2]) was 0%. The “%Inh” value (TGFBR2) was 12%, the “%Inh” value (TIE1; [2]) was 12% and the “%Inh” value (TIE2) was 1%. For the same compound, the “%Inh” value (TLK1; [2]) was 0% and the “%Inh” value (TLK2) was 0%.
`CN1C(=O)C(Nc2ccc(Cl)c(C(=O)O)c2)=C(c2ccc(Cl)cc2)C1=O` [SB-404290] was tested, and the “%Inh” value (STK16; [2]) was 0%, the “%Inh” value (STK33) was 0% and the “%Inh” value (STK35) was 4%. The “%Inh” value (STK36) was 0%, the “%Inh” value (STK39; [2]) was 0% and the “%Inh” value (SYK; [2]) was 28%. For the same compound, the “%Inh” value (SgK110; [2]) was 0%, the “%Inh” value (TAK1) was 0% and the “%Inh” value (TAOK1) was 11%. For the same compound, the “%Inh” value (TAOK2) was 5%, the “%Inh” value (TAOK3) was 19% and the “%Inh” value (TBK1; [2]) was 27%. The “%Inh” value (TEC) was 0%, the “%Inh” value (TESK1) was 0% and the “%Inh” value (TGFBR1; [2]) was 0%. For the same compound, the “%Inh” value (TGFBR2) was 0%, the “%Inh” value (TIE1; [2]) was 0% and the “%Inh” value (TIE2) was 14%. The “%Inh” value (TLK1; [2]) was 0% and the “%Inh” value (TLK2) was 0%.
With `Cc1cc(N2Cc3ccccc3C2)nc(Nc2ccc(S(=O)(=O)N3CCOCC3)cc2)n1.Cl` [GSK1669917] the “%Inh” value (STK16; [2]) was 0%, the “%Inh” value (STK33) was 0% and the “%Inh” value (STK35) was 0%. For the same compound, the “%Inh” value (STK36) was 4%, the “%Inh” value (STK39; [2]) was 0% and the “%Inh” value (SYK; [2]) was 35%. For the same compound, the “%Inh” value (SgK110; [2]) was 0%, the “%Inh” value (TAK1) was 0% and the “%Inh” value (TAOK1) was 0%. For the same compound, the “%Inh” value (TAOK2) was 0%, the “%Inh” value (TAOK3) was 0% and the “%Inh” value (TBK1; [2]) was 30%. The “%Inh” value (TEC) was 0%, the “%Inh” value (TESK1) was 12% and the “%Inh” value (TGFBR1; [2]) was 0%. The “%Inh” value (TGFBR2) was 0%, the “%Inh” value (TIE1; [2]) was 0% and the “%Inh” value (TIE2) was 0%. For the same compound, the “%Inh” value (TLK1; [2]) was 2% and the “%Inh” value (TLK2) was 0%.
`COc1cc(Nc2nccc(N3CCC(NC(=O)Nc4cc(C)ccc4C)C3)n2)cc(OC)c1OC` (centres unmarked) [GSK1379762] was tested, and the “%Inh” value (STK16; [2]) was 57%, the “%Inh” value (STK33) was 3% and the “%Inh” value (STK35) was 3%. For the same compound, the “%Inh” value (STK36) was 0%, the “%Inh” value (STK39; [2]) was 16% and the “%Inh” value (SYK; [2]) was 0%. The “%Inh” value (SgK110; [2]) was 0%, the “%Inh” value (TAK1) was 0% and the “%Inh” value (TAOK1) was 0%. The “%Inh” value (TAOK2) was 0%, the “%Inh” value (TAOK3) was 0% and the “%Inh” value (TBK1; [2]) was 18%. For the same compound, the “%Inh” value (TEC) was 14%, the “%Inh” value (TESK1) was 0% and the “%Inh” value (TGFBR1; [2]) was 8%. For the same compound, the “%Inh” value (TGFBR2) was 0%, the “%Inh” value (TIE1; [2]) was 49% and the “%Inh” value (TIE2) was 2%. For the same compound, the “%Inh” value (TLK1; [2]) was 0% and the “%Inh” value (TLK2) was 0%.
With `Cc1cc(NCC(c2ccccc2)c2ccccc2)nc(NCc2ccc(C(F)(F)F)cc2)n1` [GW497681] the “%Inh” value (STK16; [2]) was 18%, the “%Inh” value (STK33) was 0% and the “%Inh” value (STK35) was 0%. For the same compound, the “%Inh” value (STK36) was 0%, the “%Inh” value (STK39; [2]) was 0% and the “%Inh” value (SYK; [2]) was 0%. The “%Inh” value (SgK110; [2]) was 0%, the “%Inh” value (TAK1) was 0% and the “%Inh” value (TAOK1) was 0%. For the same compound, the “%Inh” value (TAOK2) was 0%, the “%Inh” value (TAOK3) was 0% and the “%Inh” value (TBK1; [2]) was 22%. For the same compound, the “%Inh” value (TEC) was 0%, the “%Inh” value (TESK1) was 13% and the “%Inh” value (TGFBR1; [2]) was 22%. The “%Inh” value (TGFBR2) was 0%, the “%Inh” value (TIE1; [2]) was 0% and the “%Inh” value (TIE2) was 0%. For the same compound, the “%Inh” value (TLK1; [2]) was 9% and the “%Inh” value (TLK2) was 0%.
With `Fc1cc(Cl)ccc1Nc1ccnc2cc(I)ccc12` [GW551191] the “%Inh” value (STK16; [2]) was 9%, the “%Inh” value (STK33) was 0% and the “%Inh” value (STK35) was 57%. For the same compound, the “%Inh” value (STK36) was 0%, the “%Inh” value (STK39; [2]) was 15% and the “%Inh” value (SYK; [2]) was 0%. The “%Inh” value (SgK110; [2]) was 4%, the “%Inh” value (TAK1) was 0% and the “%Inh” value (TAOK1) was 0%. For the same compound, the “%Inh” value (TAOK2) was 0%, the “%Inh” value (TAOK3) was 0% and the “%Inh” value (TBK1; [2]) was 11%. For the same compound, the “%Inh” value (TEC) was 22%, the “%Inh” value (TESK1) was 12% and the “%Inh” value (TGFBR1; [2]) was 17%. The “%Inh” value (TGFBR2) was 50%, the “%Inh” value (TIE1; [2]) was 0% and the “%Inh” value (TIE2) was 0%. For the same compound, the “%Inh” value (TLK1; [2]) was 21% and the “%Inh” value (TLK2) was 0%.

From paper PMC5540273 (PLoS ONE, 2017)
